Assay outcomes deposited in PubChem by National Center for Advancing Translational Sciences (NCATS).
AmpC no deterg: qHTS Inhibitors of AmpC Beta-Lactamase (assay without detergent) | P00811 | AmpC nitrocefin hydrolysis, absorbance 480 nm, 0.0001% Triton | Potency, µM (doses to about 57.1 µM), for inactives: top-dose activity change, negative = inhibition, most hits filed as inhibitors | 330,000 compounds, 0.52% hits | AID 485341, 2010;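 note: potency is the fitted concentration of half-maximal effect; plate controls were no compound for no effect and no enzyme for full effect; nearly all actives have a fitted effect of over 20% in size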
Target sequence (P00811 whole entry, looked up): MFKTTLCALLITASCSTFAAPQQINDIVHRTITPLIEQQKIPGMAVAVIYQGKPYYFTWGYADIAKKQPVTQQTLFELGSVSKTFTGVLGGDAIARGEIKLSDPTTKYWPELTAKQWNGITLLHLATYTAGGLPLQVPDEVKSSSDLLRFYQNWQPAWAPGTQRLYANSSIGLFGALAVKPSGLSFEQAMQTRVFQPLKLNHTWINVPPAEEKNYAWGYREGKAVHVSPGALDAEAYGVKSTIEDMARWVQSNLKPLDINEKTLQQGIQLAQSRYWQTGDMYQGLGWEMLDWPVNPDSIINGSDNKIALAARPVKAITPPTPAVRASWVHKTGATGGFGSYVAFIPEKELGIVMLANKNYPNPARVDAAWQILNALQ
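AmpC (5.3 nM in the dispensed reagent) in 20 mM phosphate pH 7.0 with 0.01% (detergent screen) or 0.0001% Triton X-100 was preincubated with compounds for 15 min at room temperature. Nitrocefin was then added from an 800 uM solution, and hydrolysis was followed at 480 nm.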
CHX counter: Cycloheximide Counterscreen for Small Molecule Inhibitors of Shiga Toxin; cell reporter, cycloheximide protein synthesis inhibition counterscreen; max response, %; 300,000 compounds, 12% hits; AID 2314, 2010; in the data active = max response mostly above about 13%, no sharp cut-off; inactive = mostly below about 14%; note: read at 38.3 µM for the half of the compounds with a filed dose; 0% is about no effect
Shiga toxin inh: A qHTS for Small Molecule Inhibitors of Shiga Toxin; inhibition, % at 38.7 µM; 290,000 compounds, 9.2% hits; Vero cells, Shiga toxin protein synthesis inhibition reporter; AID 2315, 2010; in the data active = inhibition mostly above about 28%, no sharp cut-off; inactive = mostly below about 43%; note: 0% is about no effect
NS1 function inh: qHTS Assay for Inhibitors of Influenza NS1 Protein Function | Potency, µM (top dose mostly 46.1 µM), for inactives: top-dose activity, positive = more growth | 270,000 compounds, 0.4% hits | AID 2326, 2010; calls by dose curve; note: potency is the fitted concentration of half-maximal effect; actives are rising curves; nearly all actives have a fitted effect of over 50% in size
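OD600 was taken as the measure of yeast growth restored by compound in an NS1-expressing S. cerevisiae strain. Cells had been washed out of glucose medium and diluted 1:100 into galactose -URA medium, pH 6.0.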
AmpC detergent: qHTS Inhibitors of AmpC Beta-Lactamase (assay with detergent). AmpC hydrolysis of nitrocefin, absorbance 480 nm, 0.01% Triton. P00811. 370,000 compounds, 0.041% hits. Potency, µM (doses to about 114 µM), inactives show at the top dose activity change, negative = inhibition, hits mostly inhibitors;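 note: potency is the fitted concentration of half-maximal effect; 0% = no-compound wells and -100% = no-enzyme wells; nearly all actives have a fitted effect of over 25% in size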
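AmpC (5.3 nM in the dispensed reagent) in 20 mM phosphate pH 7.0 with 0.01% (detergent screen) or 0.0001% Triton X-100 was preincubated with compounds for 15 min at room temperature. Nitrocefin was then added from an 800 uM solution, and hydrolysis was followed at 480 nm.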
Starred values were filed as active, the others as inactive; ? = inconclusive; nt = no result shown; + = active, no number. Many of the other results were omitted from the sample, so hits are more common in it than they were. Unless noted, calls come from the whole dose curve; as a rule, active = well fitted curve in the direction sought with a large enough effect; inconclusive = small, poorly fitted or top-dose-only effect, or another doubt; inactive = no such curve, though single readings can be large; an effect the other way counts as inactive or inconclusive.

SMILES	AmpC no deterg	CHX counter	Shiga toxin inh	NS1 function inh	AmpC detergent
COc1ccc(C)cc1NC(=O)C1CCCCN1S(=O)(=O)c1ccccc1 (stereo not drawn)	-21%	nt	nt	nt	nt
COc1ccc(/C=C/C(=O)NC(=S)NNC(=O)c2ccco2)cc1	-36%	4	9	-9%	-14%
CCOc1ccc(C2=C(C(=O)CC)Sc3nncn3N2C(=O)CC)cc1	nt	nt	nt	nt	-1%
CCOc1ccccc1CNC(=O)CC(C)n1ccc(C)n1 (stereo not drawn)	nt	nt	nt	nt	22%
CC(=O)N1[C@H](Cc2ccccc2)C=C[C@]1(C)C(=O)NCCN1CCOCC1	50%	11*	23	-13%	3%
O=C(Nc1ccc2c(c1)OCO2)c1ccccc1	11%	53*	87*	7%	-6%
NC(=O)[C@H](Cc1cc2ccccc2s1)NC(=O)[C@@H]1CC2(CC(c3cccc(NC(=O)[C@@H]4CCC(=O)N4)c3)=NO2)CN1C(=O)c1ccccc1 (stereo partly drawn)	164%	-3	-19	-1%	1%
C/C(CC(=O)Nc1ccccn1)=N\NC(=O)c1ccccc1	-30%	30*	21	0%	?
CC(C)(C)c1ccc(CCC2OCC(C[N+]3(C)CCOCC3)O2)cc1 (stereo not drawn)	47%	-3	-3	0%	-14%
COc1cccc(CNC(=O)c2ccc3c(c2)nc2n3CCCCC2)c1OC	nt	nt	nt	nt	16%
Cc1cc(/C=C2\Cc3ccccc3C2=O)c(C)n1-c1ccccc1	-24%	80*	159*	19%	-3%
Cc1ccc(CN(C(=O)COc2cccc([N+](=O)[O-])c2)c2ccccn2)cc1	nt	nt	nt	nt	19%
O=CN(/C=C1\Sc2ccccc2C1=O)Cc1ccccc1	-29%	40*	67*	-102%	5%
CC(C)(CC(=O)OCC(=O)Nc1ccc(F)c(Cl)c1)CC1=NS(=O)(=O)c2ccccc2N1	nt	nt	nt	nt	1%
O=C(CN1N=C(c2ccc(Cl)cc2)CCC1=O)NCc1ccc(F)cc1	nt	nt	nt	nt	-3%
Cc1cc(C(=O)CSc2ccc(Cl)cc2)cc(C)c1OC(=S)N(C)C	-22%	36*	90*	6%	-16%
N#CC1=C(N)Oc2c(c(=O)sc3ccccc23)C1c1ccncc1 (stereo not drawn)	-41%	20*	7	nt	-7%
Cc1ccc2[nH]c(C(=O)Nc3ccc(F)cc3)cc2c1	114%	22*	nt	-2%	?
O=S(=O)(Cc1cccc(C(F)(F)F)c1)c1ncn[nH]1	-19%	6	-4	3%	-2%
O=C(CSCc1ccccc1)Nc1cc([N+](=O)[O-])ccc1F	?	1	-7	nt	-14%
O=C(O)CCCN1C(=O)/C(=C/C=C/c2ccco2)SC1=S	-33%	3	-21	5%	-4%
O=C1C(C=NCCN2CCOCC2)=C(O)c2ccccc21	-16%	47*	84*	7%	-5%
Cc1cccc(-c2noc(CN(C)C(=O)c3ccoc3C)n2)c1	9%	11	60*	-13%	-2%
CN(C)c1ccc(/C=N/NC(=O)c2ccc3c(c2)OCO3)cc1	-22%	39*	91*	-11%	2%
O=c1c2ccccc2nnn1Cc1ccc(Br)cc1	-15%	11	26	-3%	3%
SMILES	AmpC no deterg	CHX counter	Shiga toxin inh	NS1 function inh	AmpC detergent
O=C(Nc1ccc(N2CCOCC2)cc1)c1cccc(-n2cnnc2)c1	7%	12	-7	17%	-12%
CCOc1cc(C(=S)N2CCCC2)ccc1OC	-10%	-2	-6	-3%	-18%
O=S(=O)(c1ccc(F)cc1)n1ccc(-c2cccc(OCc3ccc(Cl)cc3Cl)c2)n1	-10%	-1	-7	?	-2%
COc1ccc(Nc2nc(N)nc(C(F)(F)F)n2)c(OC)c1	-2%	25*	46	-6%	-3%
CCn1nnnc1NC(=O)c1cccc(OC)c1	-33%	32*	83*	1%	-4%
Fc1ccccc1/C=N/n1cc(-c2ccccc2)[nH]c1=S	-58%	18*	64*	-32%	3%
Cc1ccc(N2CC(C(=O)OCc3nc(N)nc(Nc4ccccc4C)n3)CC2=O)cc1 (stereo not drawn)	25%	nt	nt	nt	0%
CN(C)CCCN1C(=O)CSC1c1ccccc1 (stereo not drawn)	1µM*	-4	-6	2%	?
Cc1ccc(OCCn2c(=O)n(C)c3ccccc32)cc1	74%	42*	105*	-7%	1%
O=C(O)c1cc(-c2ccc3c(c2)OCO3)nc2ccc(Cl)cc12	-23%	8	30	-23%	-1%
COc1cccc(/C=N/NC(=O)c2cccc(N3CCCC3=O)c2)c1	-25%	33*	107*	12%	-2%
C#CCN1C=C(C(=O)OCC)C(C)N(Cc2ccccc2I)S1(=O)=O (stereo not drawn)	-12%	nt	nt	nt	nt
CC(=O)c1ccc(NC(=O)C2=CC(c3ccco3)=NS(=O)(=O)N2C)cc1	-21%	15*	27	8%	1%
COc1ccc(C(=O)Cc2cc3ccccc3oc2=O)cc1	-18%	28*	61*	3%	?
Cc1ccn2cc(-c3cccc(NC(=O)CCC(=O)O)c3)nc2c1	-15%	0	5	12%	-7%
Oc1c(N=Nc2ccc(F)cc2)ccc2ccccc12	-9%	34*	nt	14%	-12%
Cc1ccc(C)c(NC(=O)CSc2cn(CC(=O)N3CCCC3)c3ccccc23)c1	nt	nt	nt	nt	11%
CCc1ccc(NC(=S)NCC2CCCN2CC)cc1 (stereo not drawn)	-16%	15	30	nt	-1%
CCCC(=O)Nc1ccc(-c2nc3ncccc3o2)cc1C	nt	nt	nt	nt	0%
COC(=O)Cc1[nH]n(-c2nc3ccccc3s2)c(=O)c1C(C)=Nc1ccc(Cl)cc1	-42%	39*	70*	14%	5%
Cc1ccc(NCc2cccnc2)cc1	-5%	-1	-6	0%	-20%
O=C(NC1(C(F)(F)F)C(=O)Nc2c1c(=O)[nH]c(=O)n2-c1ccc(Cl)cc1)c1ccccc1F (stereo not drawn)	nt	nt	nt	nt	4%
c1ccc(Nc2nnc(SCc3cccc4ccccc34)s2)cc1	-40%	-1	3	-1%	-6%
COc1ccc(C(=O)c2cnc(/N=C/N(C)C)s2)cc1	-12%	42*	+	5%	-6%
Cc1ccc2oc3c(c(=O)c2c1)C1(C(=O)N(C)c2ccccc21)N(CCCO)C3=O (stereo not drawn)	nt	nt	nt	nt	-1%
COc1ccc(CNC(=O)C[C@H]2C[C@H](C(=O)N3CCCCC3)[C@@]3(C)c4[nH]c5cc(CCC(=O)N(C)C)ccc5c4CCN3C2=O)cc1OC	200%	nt	nt	nt	nt
O=C(Nc1ccc(F)c(F)c1)C1CCCN1S(=O)(=O)c1cccc2nsnc12 (stereo not drawn)	nt	nt	nt	nt	3%
